# Source: PubChem BioAssay (National Center for Advancing Translational Sciences (NCATS))
# PNC inhibitor – perinucleolar compartment assembly inhibition; PC3M PTB-GFP, PNC prevalence imaging, 16 h; active compounds read low; activity change (PNC), negative = inhibition, % at 10 µM; 140,000 tested, 3.1% active; AID 2417;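 active = readout at or below -70, meaning at least 70% loss of cells showing the perinucleolar compartment, a nuclear body marking cancer cells; inconclusive = readout between -30 and a set limit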;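 note: plate controls were DMSO wells for no effect and camptothecin positive control wells for full effect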
#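 Read-out is percentage of cells bearing a perinucleolar compartment, from automated 20x imaging of fixed, Hoechst-stained PC3M PTB-GFP cells. Cells were seeded 4 h, then exposed 16 h to compound (23 nl of library stock) in duplicate plates.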
# GLA spleen mod – inhibitors or activators of human alpha-galactosidase in spleen homogenate; human spleen homogenate, 4MU-alpha-Gal fluorescence, 40 min; Potency, µM (series often up to 80 µM), for inactives: at the highest dose activity change, negative = inhibition, hits mostly inhibitors; 240,000 tested, 0.008% active; AID 2107;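 note: potency is the fitted concentration of half-maximal effect; 0% = enzyme with vehicle and -100% = no enzyme basal signal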
#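 Human spleen homogenate (1 ug) as enzyme source, 4-methylumbelliferyl-alpha-D-galactopyranoside 1 mM final, citrate/phosphate pH 5.0 with 0.01% Tween-20. Compounds 40 min at 37C, NaOH/glycine stop; fluorescence Ex 365/Em 440, Hill-fit AC50.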
# GLA inh pH 4.5 – blocks human alpha-galactosidase A at pH 4.5. activity change, negative = inhibition, % at 105 µM. AID 1467. 230,000 tested, under 10 active. purified enzyme, 4-MU-alpha-Gal fluorescence, pH 4.5. P06280;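 note: 0% = full activity with enzyme and -100% = basal without enzyme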
# ALDH1A1 inh – blocks purified human ALDH1A1 activity; Potency, µM (doses to about 75.3 µM), for the others: at the top dose activity, negative = inhibition, hits mostly inhibitors; AID 1030; P00352; Purified ALDH1A1, NADH fluorescence, propionaldehyde substrate; 220,000 tested, 7.3% active; active = well fitted inhibition curve with a large enough effect, not every such curve was filed as active; inconclusive = small, poorly fitted or top-dose-only effect, or another doubt; inactive = no such curve, though single readings can be large or run the other way;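 note: potency is the fitted concentration of half-maximal effect; plate controls were no enzyme wells and a reference inhibitor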
# Target sequence (P00352 whole entry, looked up): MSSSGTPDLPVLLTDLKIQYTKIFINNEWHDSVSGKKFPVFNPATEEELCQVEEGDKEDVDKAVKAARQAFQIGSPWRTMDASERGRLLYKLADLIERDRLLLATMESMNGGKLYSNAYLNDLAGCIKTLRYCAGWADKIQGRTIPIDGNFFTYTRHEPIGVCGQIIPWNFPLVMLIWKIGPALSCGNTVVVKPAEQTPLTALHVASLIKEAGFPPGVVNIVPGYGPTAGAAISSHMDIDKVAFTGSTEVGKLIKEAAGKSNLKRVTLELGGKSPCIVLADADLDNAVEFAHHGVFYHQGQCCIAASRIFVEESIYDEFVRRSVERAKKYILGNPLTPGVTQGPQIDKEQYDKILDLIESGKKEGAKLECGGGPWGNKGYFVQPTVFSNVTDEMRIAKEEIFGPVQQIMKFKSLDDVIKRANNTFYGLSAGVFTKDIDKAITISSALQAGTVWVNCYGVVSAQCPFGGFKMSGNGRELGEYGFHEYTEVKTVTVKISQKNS
# ALOX12 inhib – 12-hLO (ALOX12) enzyme inhibition; purified 12-hLO, xylenol orange hydroperoxide absorbance; 150,000 tested, 0.12% active; Potency, µM (highest dose often 57.1 µM), for the others: at the top dose activity change, negative = inhibition, actives largely listed as inhibitors; AID 1452; note: potency is the fitted concentration of half-maximal effect; nearly all actives have a fitted effect of over 55% in size
#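 150 nM 12hLO, 25 mM Hepes pH 7.0 + 0.01% Triton X-100; cpd preinc 15 min RT; 40 uM arachidonic acid, 30 min RT; Fe-XO 30 min; A573/A405 ratio as read-out.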
# HPGD block – HPGD (human) dehydrogenase inhibition. P15428. purified HPGD, NADH fluorescence kinetic, PGE2 substrate. 150,000 tested, 4.3% active. Potency, µM, without a hit: at the highest dose activity change, negative = inhibition, usual class: inhibitors; active = well fitted inhibition curve with a large enough effect, not every such curve was filed as active; inconclusive = small, poorly fitted or top-dose-only effect, or another doubt; inactive = no such curve, though single readings can be large or run the other way; note: potency is the fitted concentration of half-maximal effect
#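 20 nM HPGD preincubated 15 min at room temperature with compound in 50 mM Tris-HCl pH 8, 0.01% Tween 20. Started with 1 mM NAD+ and 30 uM prostaglandin E2; NADH fluorescence (360/450 nm) read 5 times over 30-s intervals, last minus first.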
# The depositor's hits bear a star; ? = inconclusive; · = no result shown; [ ] = dose if it differs, or a comment. Rows were chosen to be rich in hits. Some 10% of all compounds tested hit in one or more screens of this group. Unless noted, calls come from the whole dose curve; as a rule, active = well fitted curve in the direction sought with a large enough effect; inconclusive = small, poorly fitted or top-dose-only effect, or another doubt; inactive = no such curve, though single readings can be large; an effect the other way counts as inactive or inconclusive. Unless noted, % is set by controls: 0 for no effect and ±100 for the full control effect.
SMILES,PNC inhibitor,GLA spleen mod,GLA inh pH 4.5,ALDH1A1 inh,ALOX12 inhib,HPGD block
CSCCC(NC(=O)c1ccc(Cl)cc1)C(=O)OCC(=O)c1ccc[nH]1 (configuration not stated),-119*,-4%,-9,-6%,-7%,-8%
Cc1nn(-c2ccccc2)c(Oc2ccccc2)c1C=O,23,-1%,6,-5%,0%,-6%
COCCCNC(=S)NNC(=S)Nc1cccc(Cl)c1,·,-15%,-5,4.5µM*,·,·
CCOC(=O)N1CCN(C(=O)CCl)CC1,·,-1%,6,0.56µM*,·,·
COc1ccc2[nH]c(=O)c(CN(Cc3nnnn3Cc3ccccc3)CC3CCCO3)cc2c1 (configuration not stated),28,14%,3,?,-11%,-25%
O=C1/C(=C/c2ccc(Cl)cc2)NC(=S)N1Cc1cccnc1,·,7%,0,8%,·,·
Cc1cc(-c2nnc(-c3ccccc3)c(-c3ccccc3)n2)c(C)o1,-4,-5%,0,6.3µM*,-9%,?
CCCn1c(/N=C/c2ccc3c(c2)OCO3)nc2ccccc21,25,2%,-4,14µM*,5%,-24%
COc1ccc(OCCC(=O)OCC(=O)NC2CCCCCCC2)cc1,·,8%,6,16µM*,·,·
NNC(=O)/C(=N/Nc1ccccc1)S(=O)(=O)c1ccc(Cl)cc1,?,-10%,-2,13µM*,-5%,-18%
Cc1ccc2[nH]c(=O)c(C(c3nnnn3CC3CCCO3)N3CCCc4ccccc43)cc2c1 (configuration not stated),?,1%,-6,13µM*,-9%,-9%
CCCCCC(=O)/C=C/C=C\CCCCCCCC(=O)O,·,-3%,-18,0%,1%,-3%
Cc1nnc2sc(SCC(=O)Nc3cccc(Cl)c3)nn2c1=O,·,5%,-5,1%,·,·
Cc1nc2cc(-c3ccc(Cl)cc3)nn2c(NCCN(C)C)c1C,·,-1%,8,?,·,·
O=C(N/N=C/c1c(O)n(-c2ccccc2Cl)c(=O)c2ccccc12)c1cccnc1,·,7%,-3,14µM*,·,·
O=C(CSc1nc2cc(Cl)ccc2o1)N1CCOCC1,?,-3%,-12,-2%,-2%,-14%
CCOC(=O)c1nnn(-c2nonc2N)c1-c1ccc(OCC)cc1,-12,2%,-3,-14%,-2%,4%
Cc1ccc(S(=O)(=O)N2CCN(C(=O)CSc3nnnn3C)CC2)c(C)c1,·,0%,5,25µM*,·,·
Cc1nc(N2CCN(C(=O)c3ccco3)CC2)c2oc3ccccc3c2n1,-17,-1%,8,28µM*,6%,-19%
O=C(O)C1Cc2ccccc2CN1C(=O)CCl (configuration not stated),·,5%,-4,?,·,·
NC(=O)N/N=C/CCc1ccccc1,·,-5%,8,·,·,·
COc1ccc(-n2c(=O)cc(N3CCc4ccccc43)[nH]c2=O)cc1,44,21%,7,-2%,-1%,-20%
COC(=O)c1cc(NC(=O)CSc2nc(C)cc(=O)[nH]2)cc(C(=O)OC)c1,35,-1%,-7,1%,-8%,14µM*
CCc1nnc(NC(=O)CCC(=O)NC2CCCc3ccccc32)s1 (configuration not stated),31,2%,6,5%,3%,-1%
CC(=O)OC1CCC23CC1(C)CCC2C(C)(C)CC3OC(C)=O (configuration not stated),·,6%,-9,6%,-3%,-3%
SMILES,PNC inhibitor,GLA spleen mod,GLA inh pH 4.5,ALDH1A1 inh,ALOX12 inhib,HPGD block
O=C(CSc1nc2ccccc2s1)NNC(=S)Nc1ccc(Br)cc1,49,-4%,6,8.9µM*,-15%,-11%
CCS(=O)(=O)N1CCC(C(=O)NCCc2ccc(OC)c(OC)c2)CC1,-23,8%,5,3%,-6%,-6%
CC(C)CC(=O)NC(=S)Nc1sc2c(c1C(N)=O)CCC2,·,-1%,-1,1.4µM*,·,·
Cc1ccc(-n2ncc(C(=O)N3CCc4ccccc4C3)c2NC(=O)c2ccco2)cc1C,-7,-4%,6,1µM*,-11%,?
Cc1ccc(C(=O)CN2CCC(NC(=O)C3CCCCC3)CC2)cc1,39,-1%,4,14µM*,-7%,-10%
CSc1ccc(C(=S)N2CCN(Cc3ccccc3)CC2)cc1,-8,8%,7,2.2µM*,-6%,?
CC(=O)Nc1sc2c(c1C(N)=O)CCCC2,13,-4%,7,4%,2%,-6%
CC1CCCCN1c1nnc(N)s1 (configuration not stated),-3,-3%,·,?,-4%,?
CCSc1ccccc1C(=O)Nc1nncs1,57,4%,-6,?,0%,?
N=C(N)c1ccc2cc(OC(=O)c3ccc(N=C(N)N)cc3)ccc2c1,·,-4%,·,22µM*,·,·
CCOC(=O)c1oc2ccccc2c1CN1CCOCC1,11,-1%,2,11µM*,0%,-9%
CC1CCc2sc(C(=O)OCC(=O)NCc3ccccc3)cc2C1 (configuration not stated),-94*,-4%,1,4%,-1%,·
COc1cc(-c2nc3ccccc3s2)ccc1O,10,?,?,?,-11%,?
O=C1OCc2ccc(NS(=O)(=O)c3ccc(C(F)(F)F)cc3)cc21,·,6%,-8,·,·,·
O=C(COC(=O)c1ccc2c(c1)OCO2)Nc1ncc(Cl)cc1Cl,?,-6%,0,1%,-1%,-19%
COc1ccc(C2=C(SC)CC2=NC(C)(C)C)cc1,?,-1%,-1,18µM*,-3%,-6%
CN(C)c1ccc(C(=O)OCC(=O)NC2CCCCCC2)cc1,·,3%,7,6%,·,·
Cc1ccc(S(=O)(=O)N2CCC(C(=O)O)(c3ccccc3)CC2)cc1,·,·,·,1%[13.5 µM],1%[11.4 µM],-4%
C=CCNC(=S)Nc1sc2c(c1C(=O)OCC)CC(C)(CC)OC2 (configuration not stated),-100*,-1%,3,?,-10%,-15%
CN(C)c1nc(N)c(C(=O)Nc2cccnc2)nc1Cl,·,25%,-8,?,-14%,?
O=C(c1ccco1)N1CCN(C(c2cccs2)c2nnnn2C2CCCC2)CC1 (configuration not stated),5,9%,-13,?,-4%,1%
